# Data from PubChem BioAssay.
# Assay: adipocyte viability effects, profiling panel, cell-based, 3T3-L1 adipocytes, calcein-AM fluorescence, 48 h, basal (AID 1163); further: test concentration not given here
# Conditions: 3T3-L1 adipocytes viability, higher = more signal
row,SMILES,z-score
1,CC1CC/C=C\[C@H]2OC34C=CCN(c5ccc6ccccc6c5)C(=O)[C@H]3N(CCCCCO)C(=O)[C@@H]4C2C(=O)O1 (stereo not given in full),0.956
2,CN1C(=O)C2C=CC(C(O)C(C)(C)C)N(Nc3ccccc3)C2C1=O (stereo not given),-1.31
3,Cc1ccc(S[C@]2(C(=O)NCCCN(C)C)CC(=O)N(Cc3ccccc3)[C@@H]2c2ccc(CO)cc2)cc1,-0.084
4,O=C1O[C@H](c2ccccc2)[C@H](c2ccccc2)N2[C@H]1[C@@H](C(=O)NC[C@H](O)c1ccccc1)[C@]1(C(=O)Nc3ccc(C#CC4=CCCCC4)cc31)[C@H]2c1ccc(O)cc1,1.72
5,O=C(CS)NCCCCCNC(=O)[C@H]1C[C@H]2C(=O)N[C@@H](Cc3ccccc3)C(=O)N2[C@H]1c1cccc(OCCO)c1,-0.0063
6,CCCC[C@H]1OB(O)C[C@H]2C1=C(COc1ccccc1)C[C@H]1C(=O)N(Cc3ccccc3)C(=O)[C@H]12,0.488
7,O=c1cccc(-c2cccc3ccccc23)o1,-0.893
8,CCCCCN1CC=CC23O[C@@H]4C=CCCOC(=O)C4[C@H]2C(=O)N(CCCO)[C@@H]3C1=O (stereo not given in full),0.133
9,CS(=O)(=O)CCOC(=O)C1=CC(c2ccc(CO)cc2)=CC(c2cccs2)N(Cc2cccc(OC(F)(F)F)c2)C=C1C(=O)OCCS(C)(=O)=O (stereo not given),0.171
10,C#C[C@H](O[Si](C#CCCCCCC)(C(C)C)C(C)C)c1ccccc1,0.102
11,COc1ccc([Si](C)(C)[C@@H]2[C@@H](CCO)O[C@]3(C(=O)N(Cc4ccccc4)c4ccc(N(C=O)c5ccccc5)cc43)[C@H]2C)cc1,-0.895
12,C=C(COC)C(=O)CC[C@H](OC(=O)c1cccnc1)c1ccccc1OCCO,-0.751
13,C=CCC(OC(C)=O)[C@@H]1[C@@H](N(Cc2cc3ccccc3o2)C(=O)c2ccc(C)cc2)c2cc(OCCCO)ccc2N1C(=O)c1ccc(-c2ccccc2)cc1 (stereo not given in full),1.34
14,NC(=O)[C@]1(Cc2ccccc2)N=C(c2ccc(OCCCO)cc2)O[C@@H]1c1ccccc1,0.879
15,[N-]=[N+]=NCc1ccccc1C[C@]1(C(=O)NCCN2CCOCC2)N=C(c2ccc(OCCCO)cc2)O[C@H]1c1ccccc1CN=[N+]=[N-],1.99
16,CCOC(=O)C1=CC[C@@H](c2cccc(Cl)c2)N(S(=O)(=O)c2ccc(C)cc2)[C@H]1c1ccc(C#N)cc1,-1.03
17,O=c1cccc(-c2ccccc2)o1,0.0455
18,CC(=O)NCCCC[C@@H]1NC(=O)[C@@H]2C[C@H](C(=O)NCc3ccc(F)cc3)[C@H](c3ccc(O)cc3)N2C1=O,0.347

row,SMILES,z-score
1,O=C1OCCC=C[C@H]2OC34C=CCN(c5ccc6ccccc6c5)C(=O)[C@H]3N(CCCCCCO)C(=O)[C@@H]4C12 (stereo not given in full),-0.488
2,O=C1OCCC/C=C\[C@H]2OC34C=CCN(Cn5nnc6ccccc65)C(=O)[C@H]3N(CCCO)C(=O)[C@@H]4C12 (stereo not given in full),0.737
3,CC(C)OC(=O)C1=CCC(c2cccc(Cl)c2)O1 (stereo not given),0.102
4,O=C1[C@H]2C=C(Br)[C@H](C[C@@H]2OCCOCCO)[C@@]12CO2,-0.577
5,O=c1cccc(-c2ccc3ccccc3c2)o1,-0.696
6,CCCCCCCCCCC(O)C1C=CC2C(=O)N(c3ccccc3)C(=O)C2N1Nc1ccc([N+](=O)[O-])cc1 (stereo not given),-0.581
7,CN1C(=O)C2C=CC(C(O)c3ccccc3)N(NC(=O)OC(C)(C)C)C2C1=O (stereo not given),0.103
8,CN(C)CCCC[C@@H]1NC(=O)[C@@H]2C[C@H](C(=O)NCCCCCCN)[C@H](c3ccc(O)cc3)N2C1=O,0.958
9,CCOC(=O)C[C@H]1[C@H](OC(=O)c2cc3ccccc3oc2=O)[C@@H](NC(=O)c2ccc3ccccc3c2)c2cc(OCCCO)ccc2N1C(=O)c1ccccc1,2.7
10,COc1ccc([Si](C)(C)[C@@H]2[C@@H](CCO)O[C@]3(C(=O)N(Cc4ccc(N5C(=O)c6cccc7cccc5c67)cc4)c4ccccc43)[C@H]2C)cc1,-0.903
11,O=C(NCC(O)CO)[C@@]1(Cc2ccccc2)COC(c2ccc(OCCCO)cc2)=N1 (stereo not given in full),-0.183
12,CC(C)(C)OC(=O)CC[C@]1(C(=O)NCC(O)CO)N=C(c2ccc(OCCCO)cc2)O[C@H]1c1ccccc1CN=[N+]=[N-] (stereo not given in full),0.351
13,C=C(/C(=C/C[C@@H](OC(C)=O)c1ccc(CO)o1)c1cnc2ccccc2c1)C(C)C,1.36
14,O=C1O[C@H](c2ccccc2)[C@H](c2ccccc2)N2[C@H]1[C@@H](C(=O)NC[C@H](O)c1ccccc1)[C@]1(C(=O)Nc3ccc(C#CC4(O)CCCCCC4)cc31)[C@H]2c1ccccc1OCCO,0.0001
15,O=C1C[C@@](C(=O)O)(c2ccc([N+](=O)[O-])cc2)[C@@H](c2ccc(CO)cc2I)N1C1CCCCC1,1.32
16,COc1ccc(CCNC(=O)[C@@]2(C)c3ccccc3C(=O)N(Cc3ccccc3)[C@H]2c2ccc(CO)cc2)cc1,0.456
17,CC1CC/C=C\[C@H]2OC34C=CCN(Cn5nnc6ccccc65)C(=O)[C@H]3N(CCCO)C(=O)[C@@H]4C2C(=O)O1 (stereo not given in full),1.5
